Data as given in PubChem BioAssay (NCI).
The panel holds about 83,000 compounds, 20% with a hit somewhere; the sample as a whole holds those more often.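 Testing used 96-well plates and a 48-hour single-concentration exposure. Example: -40 means 40% of the starting cells died.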 A number with no mark means an inactive call. Activity calls are given as the source filed them. Rule for the calls: active = growth percent below 10; inactive = the rest.

test system: HL-60(TB) leukemia; assay: NCI-60 one-dose screen, 48 h (100 = growth as untreated, 0 = no growth, -100 = all killed); conditions: 10 µM unless noted

Row | Compound | growth
1 | COc1cc(-c2nc3sccn3c2-c2ccnc(NCCCNS(=O)(=O)c3ccc(F)cc3)n2)ccc1F | 64.9%
2 | Nc1ncnc2c1ncn2C1OC(CO)C2OC21 (stereo not given) | 114%
3 | CC(=O)N1N=C(c2ccc(Nc3nc(Nc4ccc(F)cc4)nc(Nc4ccc(F)cc4)n3)cc2)CC1c1cccc([N+](=O)[O-])c1 (stereo not given) | 0% (active)
4 | CC(C)(C)c1ccc2oc(=O)n(SC(Cl)(Cl)Cl)c2c1 | 70.2%
5 | COc1cccc(Nc2nccc(Nc3ccc4[nH]ncc4c3)n2)c1 | -62.3% (active)
6 | CC1(C)OCC2OC3(C(=O)O)OC(C)(C)OC3C2O1 (stereo not given) | 98.2%
7 | C#C[C@@]1(O)[C@@H](CO)O[C@@H](n2cc(Br)c3c(Cl)ccnc32)[C@@H]1O | -46.5% (active)
8 | CCC([N+](=O)[O-])S(=O)(=O)c1ccc(C)cc1 (stereo not given) | 132%
9 | COc1ccc2c(c1OC)O/C(=C\c1ncc([N+](=O)[O-])n1C)C2=O | -7.92% (active)
10 | O=C(NCCc1c[nH]c2ccccc12)C1Cc2ccccc2CN1C(=O)c1ccco1 (stereo not given) | 82.8%
11 | CC[N+](CC)=c1sc2c(s1)C(c1ccc(Cl)cc1)Oc1ccc(Cl)cc1-2 (stereo not given) | -34.3% (active)
12 | CN(C)CCCOc1ccc(NC2=C(Cl)C(=O)C(Nc3ccc(OCCCN(C)C)cc3)=C(Cl)C2=O)cc1 | -39.9% (active)
13 | CCC1(CC)NC(=O)c2c(c3ccc(Cl)c(Cl)c3n2C)C1C#N (stereo not given) | 91.3%
14 | Cc1c2cnccc2c(C)c2c1c1cc(O)ccc1n2C(C)C | 0.765% (active)
15 | O=C1NC(=O)c2c(CCCSc3nc4ccccc4c(=O)n3CCc3ccccc3)cccc21 | 111%
16 | Cc1ccc(-c2nc(N3CCN(CC(=O)Nc4ccc(Cl)cc4)CC3)c3ccccc3n2)cc1 | 99.8%
17 | CSc1nc(-c2cccc(NC(=O)CCl)c2)c(C#N)c(=O)n1C | -22.1% (active)
18 | O=C(Nc1cccc(Cl)c1)Nc1cc2ncncc2cc1OCc1cccc(F)c1 | 7.49% (active)
19 | c1csc(-c2cc(-c3cc(-c4cccs4)[nH]n3)n[nH]2)c1 | 87.1%
20 | COc1ccc(/C(CS(=O)(=O)c2ccccc2)=N\O)cc1 | 99.5%

Row | Compound | growth
21 | O=C(NCCCNc1nccc(-n2ccc3cccnc32)n1)c1c(F)cccc1F | 102%
22 | O=C(O)c1ccccc1NCc1ccco1 | 102%
23 | C=CN(C(=O)N1CCN(c2cc3c(cc2F)c(=O)c(C(=O)O)cn3C2CC2)CC1)c1nc(-c2ccc(C)cc2)cs1 | -27.2% (active)
24 | O=C1COCCN1c1ccc(NCc2cn(C(=O)c3ccc(Cl)cc3)c3ccccc23)cc1 | 90.6%
25 | C=CCn1c(SCC(=O)Nc2ccc(C(=O)/C=C/c3cc(OC)c(OC)c(OC)c3)cc2)nnc1-c1cc(-c2ccc(OC)cc2)nc2ccccc12 | 96.4%
26 | Nc1c(Cl)cc(/C=C2\C=Cc3ccccc32)cc1Cl | 104%
27 | NS(=O)(=O)c1cc(=O)[nH]c(=O)[nH]1 | 114%
28 | C/C(=N\NC(=O)CSc1nc2ccccc2c(=O)n1Cc1ccc(S(N)(=O)=O)cc1)c1ccc(F)cc1 | 101%
29 | COC(/C=C/c1ccc([N+](=O)[O-])cc1)OC | 42%
30 | N/C(=N\C(N)=N\c1nc2ccccc2s1)c1cccc(Cl)c1 | 19.7%
31 | CC/C(=C(\c1ccc(O)cc1)c1ccc(OCCN(C)CCN(C)C(=O)CCCCC(=O)c2c(C)[nH]c(/C=C3\N=C(c4ccc[nH]4)C=C3OC)c2C)cc1)c1ccccc1 | 103%
32 | N#Cc1c(-c2cccc(Cl)c2)cc(-c2cccnc2)[nH]c1=O | 66.9%
33 | O=[N+]([O-])c1ccc(C=C2C(Cl)=C(Cl)C(Cl)=C2Cl)cc1 | 34.2%
34 | CCNCC(=O)Nc1ccc(C(=O)OCC)cc1 | 88.6%
35 | C=C1CC[C@@H]2C(C)(C)[C@@H](O)CC[C@@]2(C)[C@@H]1COc1ccc2ccc(=O)oc2c1 | 69.1%
36 | O=C(/C(=N/O)S(=O)(=O)c1ccccc1)c1cccs1 | 90.9%
37 | CN(C)CCOc1nc2c3ccncc3cc(-c3cccc(Cl)c3)c2c2cnccc12 | 33.4%
38 | COc1ccc(NC(=O)c2sc3nc(C)c(C(=O)/C=C/c4ccccc4)cc3c2N)cc1 | 24.2%
39 | CCCc1cccc(CCC)c1O | 105%
40 | C=C1C(=O)O[C@H]2[C@H]1CC/C(COC(=O)NCc1ccc(Cn3c(=O)sn(-c4ccc(OC)cc4)c3=O)cc1)=C\CC[C@@]1(C)O[C@@H]21 | -18% (active)
